Screens (PubChem BioAssay)
TcdB inh = blocks C. difficile toxin B glycohydrolase activity. P18177. TcdB glycohydrolase enzymatic assay, plate reader. inhibition, % at 9.99 µM. 350,000 compounds, 0.24% hits. AID 652162; in the data active means inhibition above about 10%
FadD28 FP inh = M. tuberculosis FadD28 bisubstrate binding inhibition; FadD28 bisubstrate probe binding, fluorescence polarization; inhibition, % at 12.5 µM; 360,000 compounds, 0.22% hits; AID 588549; in the data active means inhibition above about 8.5%, passing the limit was not always enough; inconclusive means no clear call, values can overlap the other calls
Yp Topo-I inh = inhibitors of Yersinia pestis topoisomerase I. Y. pestis Topo-I cleavage product accumulation, plate reader. activity, % at 10 µM. 360,000 compounds, 0.064% hits; in the data active means activity above about 50%, passing the limit was not always enough; inconclusive means no clear call, values can overlap the other calls
PrP 5UTR inh = inhibition of PrP 5' UTR reporter expression; cell-based PrP 5' UTR mRNA reporter, plate reader; inhibition, % (concentration not given with the values); 340,000 compounds, 0.35% hits; AID 488862; in the data active means inhibition above about 52%; further: 0 = median of the neutral control wells
BioA inh = blocks M. tuberculosis BioA enzyme activity; purified M. tuberculosis BioA enzyme, plate reader; inhibition, % at 9.99 µM; 360,000 compounds, 0.096% hits; in the data active means inhibition above about 40%; inconclusive means no clear call, values can overlap the other calls
PfHsp40 yeast = rescue of PfHsp40-mediated yeast toxicity. S. cerevisiae expressing PfHsp40, growth rescue, ATP luminescence. growth rescue, % at 12.5 µM. 340,000 compounds, 0.68% hits; in the data active means growth rescue above about 28%, passing the limit was not always enough; inconclusive means no clear call, values can overlap the other calls;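 further: yeast W303a lacking pdr1 and pdr3 grown in galactose medium; growth measured after three days at 30 °C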
* hit, by the source's call; ? = inconclusive; · = no result given; ! = a repeat was not active. Most compounds without a hit are left out; they make up all but 1.2% or so of the library.

SMILES | TcdB inh | FadD28 FP inh | Yp Topo-I inh | PrP 5UTR inh | BioA inh | PfHsp40 yeast
CN1C(=O)C2(N=c3ccccc3=N2)c2ccccc21 | · | 0.8 | 2.7 | -13.0 | · | 55.0*
O/N=C\c1ccccc1Oc1ccc(F)cc1 | 1.2 | -3.8 | -13.1 | -24.9 | · | 58.8*
COc1ccc(NC(=O)N(C)C[C@@H]2OCCCC[C@@H](C)Oc3ccc(NS(=O)(=O)c4ccc(F)cc4)cc3C(=O)N([C@H](C)CO)C[C@@H]2C)cc1 | 0.6 | · | · | · | -0.4 | ·
CCCC1=Nc2cc(C(=O)NCCCOC(C)C)ccc2Sc2ccccc21 | · | -0.7 | 3.6 | -8.8 | -0.9 | 3.6
CCC(=O)Nc1ccc2c(c1)C(=O)N(C)C[C@@H](OC)[C@@H](C)CN(Cc1ccncc1)[C@H](C)CO2 | · | · | · | · | -1.3 | ·
NC1=NC[C@H](Cc2ccc(O)cc2)N1CCc1cc(C(F)(F)F)cc(C(F)(F)F)c1 | 10.7* | -2.2 | -9.2 | -20.7 | 4.8 | -0.4
O=C1NN(c2ccc(Br)cc2)C(=O)/C1=C\c1ccc(O)cc1O | -1.0 | 15.8* | -12.7 | -17.6 | 2.7 | 1.2
CO[C@H]1CN(C)C(=O)c2cc(NC(C)=O)ccc2OC[C@@H](C)N(Cc2cccnc2)C[C@@H]1C | · | · | · | · | -1.6 | ·
Oc1ccc(-c2nccs2)cc1 | 21.5* | 2.0 | -8.8 | -16.0 | -0.5 | 0.1
CC1CCN(S(=O)(=O)c2ccc(C(=O)Nc3nnc(C4CC4)o3)cc2)CC1 | 0.6 | -3.3 | -2.9 | -8.0 | -1.5 | 58.0*
CCOc1cc(/C=C2/NC(=O)N(CC(=O)Nc3cccc(C)c3)C2=O)ccc1O | · | 16.4* | -15.0 | -9.3 | -1.1 | 1.1
Cc1ccc(S(=O)(=O)N(C)c2c(C)ccc(S(=O)(=O)N3CCN(C)CC3)c2C)cc1 | 1.1 | 0.1 | -0.8 | -3.0 | -0.1 | 49.5*
COc1ccccc1-c1ccc([C@H]2[C@@H](C#N)N(C(=O)C3CCC3)[C@H]2CO)cc1 | 0.7 | · | · | · | 23.0 | ·
C/C(=N\NC(=O)c1ccccc1O)c1c(O)n(C2CCCCC2)c(=O)[nH]c1=O | -0.2 | 11.6* | 2.1 | 1.8 | 2.3 | 79.3*
Oc1ccc(Cc2ccccc2Cl)c(O)c1 | 12.6* | -15.6 | -10.3 | -12.5 | 3.4 | 3.5
O=C(OCC(=O)C12CC3CC(CC(C3)C1)C2)c1ccc(CO)cc1 | 0.6 | -2.2 | 18.2 | -26.4 | -0.2 | 0.9
COc1ccc(C(=O)OCC(=O)c2ccc(F)cc2)cc1OC | 1.8 | -5.0 | 17.9 | -24.7 | 0.6 | 0.0
CC(C)(O)CCCC(C)(O)c1ccc(C(=O)O)cc1O (stereo not given) | -0.4 | 0.7 | 9.9 | -4.6 | -0.2 | 54.9*
COc1cc(/C=C/C(=O)OCC(=O)NC(=O)NC(C)(C)C)ccc1O | 16.1* | 0.2 | -8.0 | 1.4 | -1.1 | 0.2
CCC(C(=O)NC1CCCCC1)n1c(SCc2ccccc2F)nc2ccncc21 (stereo not given) | 4.0 | 9.3* | 24.5 | -24.5 | 2.1 | -0.4
O=C(/C=C/c1ccco1)Nc1ccccn1 | · | 0.2 | 1.7 | -19.8 | -0.6 | -0.9
O=C(Nc1sc2c(c1C(=O)O)CCCC2)c1ccc(F)cc1 | 9.0 | 1.2 | -20.4 | -43.4 | 1.3 | -2.0
CCOc1cc(/C=C2\SC(=S)N(NS(=O)(=O)c3ccc(C)cc3)C2=O)ccc1O | -0.6 | -0.1 | 3.6 | -10.8 | 2.9 | 59.2*
CC(=O)N(c1ccccc1)c1nc2ccccc2s1 | 1.9 | -3.9 | 4.9 | -44.0 | -0.7 | -0.8
CCCN(C(=O)CN1C(=O)NC2(CCCCCC2)C1=O)C1CCS(=O)(=O)C1 (stereo not given) | · | 0.2 | -0.2 | -2.8 | 0.8 | 1.4
SMILES | TcdB inh | FadD28 FP inh | Yp Topo-I inh | PrP 5UTR inh | BioA inh | PfHsp40 yeast
CC(Sc1nccn1C)C(=O)c1c(N)n(C)c(=O)n(C)c1=O (stereo not given) | 24.4* | 0.2 | 4.7 | -11.2 | -1.7 | -0.3
Cc1ccc2nc(-c3cc(-c4ccccc4)no3)cn2c1 | 0.3 | -3.8 | -5.7 | 3.5 | -1.2 | 3.5
CC=Cc1ccc2n(c1=O)C[C@H]1[C@H](CO)[C@@H](C(=O)NCCc3cn(C)cn3)N(C(=O)C3CCC3)[C@@H]21 (mixture of isomers) | 1.1 | · | · | · | -1.2 | ·
O=C(NC(=S)Nc1ccc(O)cc1)c1ccccc1Cl | 16.5* | -0.9 | 7.2 | -43.6 | -0.4 | 2.2
C(=N\n1cnnc1)/c1cccc(OCCOc2ccccc2)c1 | · | -2.8 | 9.0 | -64.8 | 2.0 | 1.3
COCC(=O)N(C)C[C@@H]1Oc2ncc(-c3ccccc3F)cc2C(=O)N([C@@H](C)CO)C[C@H]1C | · | · | · | · | -1.1 | ·
COC(=O)c1cn(-c2ccccc2)nc1-c1ccncc1 | · | -2.6 | 2.4 | -28.4 | 0.5 | -1.0
COc1cccc(CNC(=O)C2CCCN(S(=O)(=O)c3cccc4nonc34)C2)c1 (stereo not given) | · | 0.9 | 0.7 | -14.3 | -2.3 | 38.1*
N#CC1=C(N)Oc2c(oc(CO)cc2=O)C1c1ccsc1 (stereo not given) | · | -4.2 | 6.5 | -19.5 | -2.1 | -0.6
CCOC(=O)c1ccc(N2C(=O)CC(N3CCCC(C)C3)C2=O)cc1 (stereo not given) | -11.3 | 0.8 | -7.2 | -9.4 | -8.2 | 584.6*
C[C@@H]1CN([C@H](C)CO)C(=O)c2cc(NS(=O)(=O)c3ccccc3)ccc2O[C@@H](C)CCCCO[C@@H]1CN(C)C | -0.6 | · | · | · | -0.7 | ·
C[C@@H]1CN([C@H](C)CO)C(=O)c2cc(C#Cc3cccnc3)cnc2O[C@@H]1CN(C)C(=O)CC1CC1 | 0.9 | · | · | · | 0.1 | ·
COc1ccccc1NC(=S)NN=C(C)c1ccccn1 | -1.6 | -2.7 | -9.1 | 10.3 | · | 179.8*
CCS(=O)(=O)N1CC2(CN(CC3CCOCC3)[C@H](CO)c3c2c2ccc(OC)cc2n3C)C1 | 0.1 | · | · | · | · | ·
Cc1cc2c(c(=O)n1Cc1cccnc1)C(c1ccccc1)C(C#N)=C(N)O2 (stereo not given) | · | -1.1 | -0.6 | -21.4 | 47.6* | -0.5
CCNC(=O)C[C@@H]1CC[C@H]2[C@H](COc3ccc(NC(=O)Nc4ccc(F)cc4)cc3C(=O)N2C)O1 | -0.8 | · | · | · | -0.3 | ·
COc1cccc(C(=O)Nc2ccc3c(c2)OC[C@@H](C)N(C(=O)C2CC2)C[C@@H](C)[C@H](OC)CN(C)C3=O)c1 | 0.4 | · | · | · | 1.1 | ·
COc1ccc(-c2cnc3c(c2)C(=O)N([C@H](C)CO)C[C@H](C)[C@@H](CN(C)C(=O)Cc2ccccn2)O3)cc1 | 0.2 | · | · | · | -0.5 | ·
NC(=O)c1cc([N+](=O)[O-])ccc1Nc1ccccc1 | 5.1 | -0.3 | 5.7 | -8.3 | 0.9 | 48.3*
CCC(=O)Nc1cc2c(C)cc(=O)oc2cc1C | · | -0.3 | -0.4 | -2.9 | 1.0 | 35.5*
